Reference: PubChem BioAssay (Tox21)
Records with an inconclusive call do not appear. The source made the active and inactive calls. Unless noted, calls follow the shape of the full dose curve.

Key:
[1] = Nuclear factor erythroid 2-related factor 2/antioxidant responsive element (Nrf2/ARE) small molecule agonists: qHTS cell viability counter screen in human keratinocytes (AID 1919968; active = well fitted curve in the direction sought with a large enough effect in the repeat runs; an effect the other way counts as inactive or inconclusive; also: nearly all actives have a fitted effect of over 55% in size; also: potency is read from the fitted curve at half-maximal effect)
Method in brief: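 Viability counter-screen: KeratinoSens reporter cells, DMSO-delivered compounds, 23 h at 37 C, CellTiter-Fluor fluorescence.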

[2] = Nuclear factor erythroid 2-related factor 2/antioxidant responsive element (Nrf2/ARE) small molecule agonists: luciferase reporter gene qHTS assay in human keratinocytes (AID 1919969); also: nearly all actives have a fitted effect of over 35% in size; also: potency is read from the fitted curve at half-maximal effect
[3] = biological target: Gonadotropin-releasing hormone receptor (Homo sapiens) (UniProt P30968); assay: Human gonadotropin-releasing hormone receptor (GnRHR) small molecule agonists, calcium flux assay in GnRHR-HEK293 cells (AID 1920063); also: nearly all actives have a fitted effect of over 35% in size
Gonadotropin-releasing hormone receptor (Homo sapiens), sequence (P30968 whole entry, looked up): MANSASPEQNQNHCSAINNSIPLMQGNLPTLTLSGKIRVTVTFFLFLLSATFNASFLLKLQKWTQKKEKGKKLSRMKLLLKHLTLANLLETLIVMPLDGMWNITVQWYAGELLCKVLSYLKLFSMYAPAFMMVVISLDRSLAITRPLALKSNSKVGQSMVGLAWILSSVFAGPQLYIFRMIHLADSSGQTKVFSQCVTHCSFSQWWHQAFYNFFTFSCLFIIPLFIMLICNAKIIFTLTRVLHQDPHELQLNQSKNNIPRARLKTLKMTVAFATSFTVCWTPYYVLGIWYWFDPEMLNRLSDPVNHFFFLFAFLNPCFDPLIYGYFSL
Method in brief: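 Tox21-format agonist screen using human GnRHR-expressing HEK293 cells and a fluorescent calcium dye; kinetic 3-min fluorescence reading after compound addition, 15-point concentration series run in triplicate.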

[4] = biological target: KiSS-1 receptor (Homo sapiens) (UniProt Q969F8); assay: Human kisspeptin (KISS1R) small molecule agonists, calcium flux assay in KISS1R-HEK293 cells (AID 1920064; active = well fitted curve in the direction sought with a large enough effect in the repeat runs; an effect the other way counts as inactive or inconclusive)
KiSS-1 receptor (Homo sapiens), sequence (Q969F8 whole entry, looked up): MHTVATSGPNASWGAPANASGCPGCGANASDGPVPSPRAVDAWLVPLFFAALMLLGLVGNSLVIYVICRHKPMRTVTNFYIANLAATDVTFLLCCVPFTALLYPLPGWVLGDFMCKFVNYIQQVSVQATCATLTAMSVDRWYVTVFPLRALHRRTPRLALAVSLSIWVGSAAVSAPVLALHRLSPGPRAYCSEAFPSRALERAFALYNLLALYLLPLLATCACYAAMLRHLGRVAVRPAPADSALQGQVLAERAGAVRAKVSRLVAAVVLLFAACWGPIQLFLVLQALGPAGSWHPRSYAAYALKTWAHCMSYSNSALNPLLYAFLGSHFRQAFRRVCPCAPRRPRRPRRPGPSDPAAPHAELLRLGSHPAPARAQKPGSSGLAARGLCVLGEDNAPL
Method in brief: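 Intracellular calcium mobilization in KISS1R-HEK293 cells was recorded by fluorescence (Ex/Em 480/540) for 3 min following compound addition to cells pre-loaded 1 h with calcium dye.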

[5] = G protein-coupled receptor (GPCR) small molecule agonists, calcium flux assay: HEK293 wild type cell line counter screen (AID 1920065)
Method in brief: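 In this agonist-mode screen, ATP is the positive control and DMSO the vehicle. Cells grow 18 h before a 1 h dye incubation at 37 C; signal is taken at Ex/Em 480/540 over 3 min.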

[6] = p53 small molecule agonists, cell-based qHTS assay with human liver microsomes (AID 1963577);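 also: p53 response element beta-lactamase reporter cells with liver microsomes plus NADPH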
Method in brief: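 Reporter activation was measured by LiveBLAzer fluorescence intensity in p53RE-bla cells, which had been exposed to compounds for 16 h at 37 C alongside 0.5 mg/mL human liver microsomes and 0.5 mg/mL NADPH (final concentrations).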

[7] = p53 small molecule agonists, cell-based qHTS assay with rat liver microsomes (AID 1963578)
Method in brief: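 Compound in DMSO added to p53RE-bla cells 5 h post-plating; rat microsomes/NADPH 0.5 mg/mL final; 16 h, 37 C; LiveBLAzer 2 h RT.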

[8] = p53 small molecule agonists, cell-based qHTS assay with human liver microsomes: qHTS cell viability counter screen (AID 1963579); also: nearly all actives have a fitted effect of over 45% in size
Method in brief: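 HLM-supplemented (0.5 mg/mL final) and NADPH-supplemented (0.5 mg/mL final) p53RE-bla cultures, 4,000 cells per well, were dosed with compounds in DMSO for 16 h at 37 C; luminescent ATP detection (CellTiter-Glo, 30 min, room temperature) quantified surviving cells.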

[9] = p53 small molecule agonists, cell-based qHTS assay with rat liver microsomes: qHTS cell viability counter screen (AID 1963580); also: nearly all actives have a fitted effect of over 45% in size
Method in brief: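 p53RE-bla HCT-116 cells were exposed 16 h at 37 C to compounds with rat liver microsomes (0.5 mg/mL) and NADPH (0.5 mg/mL). Viability was measured in the same wells as ATP content by CellTiter-Glo luminescence.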

[10] = p53 small molecule agonists, cell-based qHTS assay: qHTS cell viability counter screen (AID 1963581); also: nearly all actives have a fitted effect of over 45% in size; also: potency is read from the fitted curve at half-maximal effect
Method in brief: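 Compounds are pinned onto HCT-116 p53RE-bla cells and left 16 h at 37 C. Following the reporter FRET read, ATP is quantified by CellTiter-Glo luminescence after 30 min at room temperature.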

[11] = biological target: 5-hydroxytryptamine receptor 2A (Homo sapiens) (UniProt P28223); assay: 5-hydroxytryptamine receptor 2A (HTR2A) small molecule antagonists, cell-based qHTS assay (AID 1963586); also: nearly all actives have a fitted effect of over 45% in size
5-hydroxytryptamine receptor 2A (Homo sapiens), sequence (P28223 whole entry, looked up): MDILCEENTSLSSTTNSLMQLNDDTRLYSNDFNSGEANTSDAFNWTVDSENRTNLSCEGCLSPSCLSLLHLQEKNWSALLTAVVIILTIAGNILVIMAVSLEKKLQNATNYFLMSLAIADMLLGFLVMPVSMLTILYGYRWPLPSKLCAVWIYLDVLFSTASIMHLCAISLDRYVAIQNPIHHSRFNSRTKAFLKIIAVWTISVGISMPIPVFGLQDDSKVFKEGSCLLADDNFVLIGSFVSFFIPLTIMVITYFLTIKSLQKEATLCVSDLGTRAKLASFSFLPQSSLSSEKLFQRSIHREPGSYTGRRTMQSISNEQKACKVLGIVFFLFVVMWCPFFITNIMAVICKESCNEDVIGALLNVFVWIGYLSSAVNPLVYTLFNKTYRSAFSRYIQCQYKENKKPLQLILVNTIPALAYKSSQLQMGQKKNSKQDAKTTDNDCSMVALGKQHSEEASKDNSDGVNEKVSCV
Method in brief: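 Antagonist-mode intracellular calcium assay: DOI (4 nM) added after 5 min compound pre-incubation at room temperature to dye-loaded HTR2A-CHO cells. Fluorescence followed for 3 min, sampled every second.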

[12] = biological target: 5-hydroxytryptamine receptor 2A (Homo sapiens) (UniProt P28223); assay: 5-hydroxytryptamine receptor 2A (HTR2A) small molecule agonists, cell-based qHTS assay (AID 1963587); also: nearly all actives have a fitted effect of over 30% in size
Method in brief: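 CHO cells stably expressing human HTR2A, plated 18 h, loaded with calcium dye 1 h at 37 C. Agonist mode: compounds added and intracellular calcium fluorescence recorded kinetically for 2 min at 1 sec intervals.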

[13] = biological target: Muscarinic acetylcholine receptor M1 (Homo sapiens) (UniProt P11229); assay: Cholinergic receptor muscarinic 1 (CHRM1) small molecule antagonists, cell-based qHTS assay (AID 1963588); also: nearly all actives have a fitted effect of over 40% in size
Muscarinic acetylcholine receptor M1 (Homo sapiens), sequence (P11229 whole entry, looked up): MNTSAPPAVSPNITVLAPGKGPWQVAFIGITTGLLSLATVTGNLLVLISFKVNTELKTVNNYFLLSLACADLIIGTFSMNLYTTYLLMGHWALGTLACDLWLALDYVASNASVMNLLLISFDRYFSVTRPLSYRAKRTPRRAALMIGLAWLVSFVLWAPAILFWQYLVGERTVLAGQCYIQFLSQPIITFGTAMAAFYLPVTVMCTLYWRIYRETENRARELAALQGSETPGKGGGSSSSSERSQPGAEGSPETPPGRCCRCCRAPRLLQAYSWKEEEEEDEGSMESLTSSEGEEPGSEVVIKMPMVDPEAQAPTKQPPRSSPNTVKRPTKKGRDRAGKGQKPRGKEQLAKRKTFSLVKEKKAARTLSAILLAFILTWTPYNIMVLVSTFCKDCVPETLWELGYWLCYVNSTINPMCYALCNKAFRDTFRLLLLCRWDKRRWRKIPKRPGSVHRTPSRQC
Method in brief: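 CHRM1-CHO calcium-flux assay, antagonist mode. Cells were seeded 18 h, dye-loaded 1 h at 37 C and given compound for 5 min at RT, then acetylcholine was added at 50nM. FDSS fluorescence was read 3 min; 15 concentrations, three runs.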

[14] = biological target: Beta-2 adrenergic receptor (Homo sapiens) (UniProt P07550); assay: Adrenergic beta2 receptor (ADRB2) small molecule antagonists, cell-based qHTS assay (AID 1963592); also: series mostly up to about 92 µM; nearly all actives have a fitted effect of over 50% in size
Beta-2 adrenergic receptor (Homo sapiens), sequence (P07550 whole entry, looked up): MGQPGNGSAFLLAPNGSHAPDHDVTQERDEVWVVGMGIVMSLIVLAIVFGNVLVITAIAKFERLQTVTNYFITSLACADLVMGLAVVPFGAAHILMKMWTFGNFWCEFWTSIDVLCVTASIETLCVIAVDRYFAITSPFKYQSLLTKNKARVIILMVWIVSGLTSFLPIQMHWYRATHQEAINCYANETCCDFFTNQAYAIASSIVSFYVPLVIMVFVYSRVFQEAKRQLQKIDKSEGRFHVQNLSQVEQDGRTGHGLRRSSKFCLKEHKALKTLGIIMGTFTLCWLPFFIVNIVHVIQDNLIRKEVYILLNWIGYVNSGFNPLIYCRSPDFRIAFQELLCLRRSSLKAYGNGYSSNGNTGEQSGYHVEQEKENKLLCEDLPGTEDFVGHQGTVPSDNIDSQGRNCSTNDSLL
Method in brief: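 Cells (CHO, stable ADRB2 overexpression) incubated 18-20hr at 37C; compounds added from DMSO; agonist mix (1nM isoproterenol, 100uM IBMX, 25uM Ro-20-1724) added; 0.5hr RT; d2-cAMP and anti-cAMP-cryptate added; 1hr RT; 665/615 nm read.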

[15] = biological target: Beta-2 adrenergic receptor (Homo sapiens) (UniProt P07550); assay: Adrenergic beta2 receptor (ADRB2) small molecule agonists, cell-based qHTS assay (AID 1963593);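 also: CHO cells stably overexpressing human ADRB2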
Method in brief: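 CHO cells stably over-expressing ADRB2 were plated overnight at 37C, then dosed with compounds plus a stimulation mix containing 100uM IBMX and 25uM Ro-20-1724 for 0.5hr at room temperature. cAMP was measured by HTRF competition, 1hr.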

[16] = biological target: D(2) dopamine receptor (Homo sapiens) (UniProt P14416); assay: Dopamine D2 receptor (DRD2) small molecule agonists, cell-based qHTS assay (AID 1963594); also: nearly all actives have a fitted effect of over 35% in size
D(2) dopamine receptor (Homo sapiens), sequence (P14416 whole entry, looked up): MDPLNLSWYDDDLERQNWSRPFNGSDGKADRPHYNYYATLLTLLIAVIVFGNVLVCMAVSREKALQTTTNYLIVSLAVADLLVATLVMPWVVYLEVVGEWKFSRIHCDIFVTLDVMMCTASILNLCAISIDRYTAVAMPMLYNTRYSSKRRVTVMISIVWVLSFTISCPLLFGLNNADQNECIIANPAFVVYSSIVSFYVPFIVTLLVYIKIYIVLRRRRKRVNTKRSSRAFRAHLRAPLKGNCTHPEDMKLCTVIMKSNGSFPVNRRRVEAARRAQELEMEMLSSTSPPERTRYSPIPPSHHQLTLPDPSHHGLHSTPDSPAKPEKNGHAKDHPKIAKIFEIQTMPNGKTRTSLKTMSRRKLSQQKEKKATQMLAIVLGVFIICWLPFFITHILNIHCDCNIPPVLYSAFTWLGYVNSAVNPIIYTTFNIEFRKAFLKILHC
Method in brief: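 HEK293 cells stably expressing human DRD2, pre-treated with PDE inhibitor Ro20-1724 (0.1 mM final) and compound 10 min at room temperature, then stimulated with NKH477 (200nM […]) for 30 min. cAMP read by HTRF (665/620 nm).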

[17] = biological target: D(2) dopamine receptor (Homo sapiens) (UniProt P14416); assay: Dopamine D2 receptor (DRD2) small molecule antagonists, cell-based qHTS assay (AID 1963595; active = well fitted inhibition curve with a large enough effect in the signal ratio in the repeat runs, with a control signal flat; the % refers to the signal ratio)
Method in brief: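 HTRF cAMP read-out at 665 and 620 nm emission (340 nm excitation). Antagonist mode: compounds were tested against 12 nM quinpirole in DRD2-HEK293 cells, with 200 nM NKH477 raising cAMP and 0.1 mM Ro20-1724 blocking its breakdown.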

[18] = biological target: Muscarinic acetylcholine receptor M1 (Homo sapiens) (UniProt P11229); assay: Cholinergic receptor muscarinic 1 (CHRM1) small molecule agonists, cell-based qHTS assay (AID 1963589); also: nearly all actives have a fitted effect of over 35% in size
Method in brief: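 Stable CHRM1-CHO cells (human receptor) were incubated 18 h, dye-loaded for 1 h at 37 C and exposed to test compounds for agonist activity, with calcium-dependent fluorescence followed kinetically.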

[19] = cAMP Responsive Elements (CRE) small molecule agonists, cell-based qHTS assay (AID 1963590)
Method in brief: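 FRET-based beta-lactamase readout (LiveBLAzer B/G, 2 h RT) quantified CRE activation in HEK 293T CRE-bla cells after 3 h treatment with DMSO-dissolved compounds.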

[20] = cAMP Responsive Elements (CRE) small molecule antagonists, cell-based qHTS assay (AID 1963591; active = well fitted inhibition curve with a large enough effect in the signal ratio in the repeat runs, not every such curve was filed as active; the % refers to the signal ratio)
Method in brief: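 qHTS in CRE-bla HEK 293T cells: compound in DMSO, then 0.25 uM NKH477 (final), 3 h at 37 °C/5% CO2; beta-lactamase FRET read-out after 2 h substrate incubation.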

Measured: Potency

CCC(C(=O)O)c1ccc(N2Cc3ccccc3C2=O)cc1 (centres undefined)
not listed: [18] | [19] | [20]
inactive: all other assays above

O=C1c2ccccc2C(=O)N1CCl
not listed: [12] | [20]
inactive: all other assays above

CC1=NC(C)OC1C (centres undefined)
active: [2] 61.1 µM
not listed: [15] | [19] | [20]
inactive: all other assays above

CCC1CCC(CCC(=O)O)C1 (centres undefined)
not listed: [15] | [19]
inactive: all other assays above

Cc1c(C2(c3cc(Br)c(O)c(Br)c3C)OS(=O)(=O)c3ccccc32)cc(Br)c(O)c1Br
active: [1] 21 µM | [10] 22.3 µM
not listed: [12] | [14] | [15] | [16] | [17]
inactive: all other assays above

CC1=C(C)C(=O)C(CCCCC#CCCCC#CCO)=C(C)C1=O
active: [2] 29.8 µM
not listed: [15] | [19] | [20]
inactive: all other assays above

O=C(c1ccc(O)cc1)c1ccc(Cl)cc1
not listed: [15] | [19] | [20]
inactive: all other assays above
